Measurements from PubChem BioAssay (NCI).
Compounds without any hit were thinned out: in the full panel of roughly 83,000, 20% have a hit.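 Percent growth is the endpoint: 0 to 100 indicates growth inhibition (40 means 60% inhibition), 0 means no net growth, and negative values indicate cell death.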 A number with no mark means an inactive call. Activity calls are given as the source filed them. The calls were made as follows: active = growth percent below 10; inactive = the rest.

Assays:
Test in all cases: NCI-60 one-dose screen, 48 h (100 = growth as untreated, 0 = no growth, -100 = all killed)
Details in all cases: 10 µM unless noted
T-47D breast = system: T-47D breast
BT-549 breast = system: BT-549 breast
MDA-MB-435 melanoma = system: MDA-MB-435 melanoma
SW-620 colon = system: SW-620 colon
MCF7 breast = system: MCF7 breast
HCT-116 colon = system: HCT-116 colon
KM12 colon = system: KM12 colon
HCC-2998 colon = system: HCC-2998 colon

Row | Compound | growth (T-47D breast) | growth (BT-549 breast) | growth (MDA-MB-435 melanoma) | growth (SW-620 colon) | growth (MCF7 breast) | growth (HCT-116 colon) | growth (KM12 colon) | growth (HCC-2998 colon)
1 | O=C(O)c1cn(C2CC2)c2cc(N3CCN(C(=O)N(c4ccccc4)c4nc(-c5ccccc5)cs4)CC3)c(F)cc2c1=O | 11.4% | -13% (active) | 8.3% (active) | 20.7% | 6.99% (active) | 5.04% (active) | 5.03% (active) | 
2 | Cc1cc(N2CCCCC2)cc(C)c1-c1csc(NC(=O)c2ccncc2)n1 | 34.3% | 57.6% | 37.1% | 69.9% | 32.6% | 20.7% | 64.5% | 
3 | CCOC(=O)C1=C(c2ccccc2)N=C2SC=C(c3ccc(Cl)cc3)N2C1c1ccc(Cl)cc1 (centres undefined) | 52.4% | 87.5% | 93.2% | 81.8% | 69.5% | 63% | 72.5% | 86.2%
4 | COC12C=C/C(=C(/C(=O)OCc3ccncc3)C(=O)CCCCCCCCC3(OC)C=C/C(=C(/C(=O)OCc4ccncc4)C(=O)CCCCCCCC1)O3)O2 | 8.61% (active) | -14.7% (active) | -53.8% (active) | 9.25% (active) | -42.2% (active) | -62.2% (active) | -77.2% (active) | 
5 | O=C(C[C@]1(O)C(=O)Nc2ccccc21)c1cccc(C(F)(F)F)c1 | 87.9% | 97.6% | 103% | 91.9% | 81.2% | 95.5% | 87.6% | 107%
6 | Nc1ncnc2c1c(-c1cccc(Cl)c1)nn2CC(=O)N1CCOCC1 | 105% | 97.2% | 104% | 106% | 94.9% | 101% | 102% | 
7 | CC(=O)Oc1ccc(/C(=C(\C)c2ccc(Cl)cc2)c2ccc(OCCN3CCCCC3)cc2)cc1 | 29.8% | 73.5% | -5.9% (active) | 66.7% | 3.38% (active) | 32.4% | 24% | 
8 | O=C1NC2(Nc3ccccc31)C(=O)Nc1c(Cl)cc(Cl)cc12 (centres undefined) | 87.9% | 99.3% | 103% | 100% | 88.9% | 98.6% | 100% | 
9 | CN(/C(N)=N/N=C/c1c2ccccc2cc2ccccc12)C1CCCCC1 | 30.8% | 67.7% | 57.5% | 58.6% | 32.8% | 15.9% | 59.6% | 
10 | COc1ccc(\C=N/N=C(N)/C(N)=N\N=C/c2ccc(OC)cc2)cc1 | 90.3% | 116% | 107% | 103% | 104% | 113% | 110% | 
11 | CS(=O)(=O)Nc1cncc(-c2ccc3ncnc(Nc4cncc(Cl)c4)c3c2)c1 | 2.52% (active) | 72.6% | 103% | 107% | 55.6% | 91.3% | 84.7% | 
12 | Cn1cc(-c2csc(-c3c[nH]c4ccccc34)n2)c2cnccc21 | -3.84% (active) | 78.7% | -72.5% (active) | -48% (active) | 16.7% | -59.7% (active) | 22.8% | 
13 | N=C(N)c1ccc(-c2ccc(-c3ccccc3)o2)cc1 | -46% (active) | 40.8% | -91.2% (active) | -75.7% (active) | -57.2% (active) | -100% (active) | -80.3% (active) | 
14 | Nc1cc(C(=O)NC[C@H]2CN(c3ccc(N4CCC(C(=O)O)CC4)cc3)C(=O)O2)ccc1Cl | 98.3% | 104% | 108% | 97.7% | 95.3% | 105% | 100% | 
15 | C=C(C)[C@@H]1CC[C@]2(C(=O)N3CCOCC3)CC[C@]3(C)[C@H](CC[C@@H]4[C@@]5(C)C/C(=C/c6ccncc6)C(=O)C(C)(C)[C@@H]5CC[C@]43C)[C@@H]12 | 26.5% | 73.4% | 62.3% | 50.3% | 28.9% | 32.4% | 52.2% | 58.7%
16 | Cc1cn(-c2cc(NC(=O)c3cccc(C#Cc4cccc5[nH]nc(N)c45)c3)cc(C(F)(F)F)c2)cn1 | 39.2% | 30.3% | 36.1% | 44.1% | 34.2% | 23.5% | 20.6% | 
17 | CN(C)c1ccc(-c2c(C#N)c(N)nn2C(=O)c2ccc(NC(=O)c3ccccn3)cc2)cc1 | 101% | 97.8% | 98.2% | 92.8% | 92.5% | 90.8% | 88% | 

Row | Compound | growth (T-47D breast) | growth (BT-549 breast) | growth (MDA-MB-435 melanoma) | growth (SW-620 colon) | growth (MCF7 breast) | growth (HCT-116 colon) | growth (KM12 colon) | growth (HCC-2998 colon)
18 | Oc1c(I)cc(I)cc1CNCc1ccccn1 | 14.8% | 36.7% | 46.8% | 33.2% | 28.7% | 26.4% | 41.1% | 49.3%
19 | C1CCC([PH+](C2CCCCC2)C2CCCCC2[PH+](C2CCCCC2)C2CCCCC2)CC1.[Au].[CH-]1CCCCC1C1CCCC[N-]1 (centres undefined) | -45.3% (active) | -40.4% (active) | -63.1% (active) | -76.4% (active) | -30.5% (active) | -40.5% (active) | -85.2% (active) | 
20 | CCOC(=O)C1=C(C)NC(=O)NC1c1c(Cl)n(CCCl)c2ccccc12 (centres undefined) | 101% | 92% | 101% | 96.8% | 98.7% | 95.1% | 97.4% | 96.3%
21 | CN(C)Cc1ccc(O)c(C(=O)O)c1 | 109% | 112% | 107% | 106% | 107% | 109% | 108% | 
22 | C/C(Cc1ccc(Cl)cc1)=C(\c1ccc(O)cc1)c1ccc(Cl)cc1 | 82.1% | 98.1% | 93% | 95.4% | 102% | 71.6% | 88.6% | 
23 | Cc1c(-c2ccc(O)cc2)n(Cc2ccc(OCCN3CCCCCC3)cc2)c2ccc(O)cc12 | 58.4% | 84% | 79.6% | 66.3% | 11.6% | 59.1% | 73.4% | 
24 | O=C(Nc1cccc2ccccc12)NC1CC1 | 91.5% | 91.1% | 113% | 105% | 87% | 103% | 115% | 
25 | CN(C)S(=O)(=O)c1cccc(C(=O)Nc2nc(-c3ccc(F)c(F)c3)cs2)c1 | 19.7% | 52.5% | 83.3% | 93.9% | 48.4% | 57.6% | 97.4% | 
26 | CCCCCOC(=O)c1c(C)[nH]c(/C=C2\N=C(c3ccc[nH]3)C=C2OC)c1C | -42.5% (active) | 2.11% (active) | -16.9% (active) | -1.61% (active) | -61.2% (active) | -85.7% (active) | -13.6% (active) | -20.1% (active)
27 | COc1ccc(Nc2nc(-c3cc(O)c(C)c(C)c3O)cs2)cc1 | 39.5% | 79.1% | 7.82% (active) | 70.6% | 47.1% | 82.5% | 23.7% | 
28 | COc1ccc(-c2noc(C(=O)O)c2-c2cc(OC)c(OC)c(OC)c2)cc1 | 27.2% | 49.6% | -41.5% (active) | 22.4% | 18.9% | 19.4% | 27.9% | 
29 | NS(=O)(=O)c1ccc(N=Nc2c(O)n(Cc3ccccc3)c3ccc(Cl)cc23)cc1 | 79.4% | 81.2% | 79.4% | 79.9% | 75.3% | 69.3% | 88.5% | 
30 | O=C1C(Cl)=C(NCCCCCCNC2=C(Cl)C(=O)c3ccccc3C2=O)C(=O)c2ccccc21 | 90.7% | 91.2% | 79.4% | 73.3% | 81.6% | 88% | 98.1% | 
31 | COc1ccc(NC2=C(I)C(=O)c3ncccc3C2=O)cc1 | -32.7% (active) | -6.34% (active) | -88.9% (active) | -60.6% (active) | -53.5% (active) | 2.09% (active) | 15.3% | 
32 | O=C(CSc1nc2ccc([N+](=O)[O-])cc2[nH]1)Nc1ccc([N+](=O)[O-])cc1 | 3.64% (active) | 7.77% (active) | 14.3% | 31.9% | 16% | 9.88% (active) | 21.8% | 
33 | NC(=O)C(=O)c1ccccc1NC=O | 106% | 107% | 101% | 101% | 99.5% | 93.1% | 98.6% | 
34 | Cc1[nH]c(=O)[nH]c(=O)c1Br | 108% | 108% | 102% | 102% | 95.6% | 106% | 108% | 
